This note sets out measurements from PubChem BioAssay (NCI).

“And” between values parts separate entries of the source, which are not always exact repeats. Identical values can stand only once. About 83,000 compounds went through this panel and 20% of them were active in at least one assay; those are over-represented in the sample as a whole.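 Each cell line was grown in a 96-well plate and treated with one concentration of compound for 48 hours. Values below 10 were considered active.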 The source made the active and inactive calls.

Some test systems named below: NCI-H23 lung; NCI-H522 lung; 786-0 renal; MDA-MB-231 breast; UACC-62 melanoma; LOX IMVI melanoma; CCRF-CEM leukemia; MOLT-4 leukemia; SR leukemia; OVCAR-8 ovarian; OVCAR-5 ovarian; OVCAR-4 ovarian; SK-OV-3 ovarian; IGROV1 ovarian; HS 578T breast; T-47D breast; SW-620 colon; MCF7 breast; HCT-116 colon; KM12 colon.
Holding throughout (assay): NCI-60 one-dose screen, 48 h (100 = growth as untreated, 0 = no growth, -100 = all killed)
Settings in all cases: 10 µM

On to `CC(C)(O)/C=C/C(=O)[C@](C)(O)[C@H]1[C@H](O)C[C@@]2(C)[C@H]3CC=C4[C@@H](C[C@H](O)C(=O)C4(C)C)[C@]3(C)C(=O)C[C@]12C`, for which the growth in the assay with NCI-H23 lung was 27.7% (inactive); in the assay with NCI-H522 lung it was -42.5% (active); in the assay on 786-0 renal it was 1.91% (active); in the assay on MDA-MB-231 breast it was 10.4% (inactive); with UACC-62 melanoma, -2.65% (active); in the assay on LOX IMVI melanoma, -13.8% (active). Besides, the growth in the assay with CCRF-CEM leukemia is 3.53% (active); in the assay with MOLT-4 leukemia, 24.8% (inactive); with SR leukemia, 8.56% (active); in the assay with OVCAR-8 ovarian, 23% (inactive); in the assay on OVCAR-5 ovarian it was 35.1% (inactive); in the assay on OVCAR-4 ovarian, 18.3% (inactive). Further, the growth with SK-OV-3 ovarian is -8.31% (active); in the assay with IGROV1 ovarian, -24.4% (active); in the assay with HS 578T breast, 3.77% (active); in the assay with T-47D breast, 27.2% (inactive); in the assay on SW-620 colon it was 22.9% (inactive); with MCF7 breast, 13% (inactive). The growth in the assay with HCT-116 colon was 13.9% (inactive); with KM12 colon, 42.2% (inactive).
As for `CCCCCCCCCC(=O)N[C@@](C)(CC)C(=O)N1CCC[C@H]1C(=O)N[C@@H](CC(C)C)C(=O)N[C@@](C)(CC)C(=O)N[C@@H](CCC(N)=O)C(=O)N[C@H](CCC(N)=O)C(=O)NC(C)(C)C(=O)NC(C)(C)C(=O)N[C@@H](CCC(N)=O)C(=O)N[C@H](CC(C)C)C(=O)N[C@H](CO)CC(C)C`, the growth was -78.3% (active) and -84.7% (active) in the assay with NCI-H23 lung; -84% (active) and -82.6% (active) in the assay with NCI-H522 lung; -78.5% (active) and -80.4% (active) with 786-0 renal; -92.2% (active) and -98.5% (active) with MDA-MB-231 breast; -90.6% (active) and -99.6% (active) in the assay with UACC-62 melanoma; -87.8% (active) and -92.7% (active) with LOX IMVI melanoma. The growth with CCRF-CEM leukemia is -38.9% (active) and -40.9% (active); with MOLT-4 leukemia, -50.5% (active) and -25.3% (active); with SR leukemia it was -31.3% (active) and 16.2% (inactive); with OVCAR-8 ovarian, -74.1% (active) and -63.2% (active); in the assay on OVCAR-5 ovarian, -98.7% (active) and -100% (active); in the assay with OVCAR-4 ovarian, -38.1% (active) and -35.2% (active). Further, the growth was -77.5% (active) and -56.9% (active) in the assay on SK-OV-3 ovarian; -84.9% (active) and -85.5% (active) in the assay with IGROV1 ovarian; -70.1% (active) and -58.6% (active) in the assay with HS 578T breast; -6.91% (active) and -59.3% (active) in the assay with T-47D breast; -79.7% (active) and -77.5% (active) in the assay on SW-620 colon; -76.7% (active) and -77.6% (active) with MCF7 breast. Further, the growth in the assay on HCT-116 colon was -66.1% (active) and -29% (active); in the assay on KM12 colon, -90.6% (active) and -93.5% (active).
Consider `NC1CCc2cc(O)c(O)cc2C1` (centres undefined), for which the growth in the assay on NCI-H23 lung was 91.8% (inactive); in the assay with NCI-H522 lung it was 92.3% (inactive); in the assay with 786-0 renal it was 84.7% (inactive); in the assay on MDA-MB-231 breast it was 101% (inactive); with UACC-62 melanoma it was 99.4% (inactive); in the assay with LOX IMVI melanoma, 70.9% (inactive). Besides, the growth with CCRF-CEM leukemia is 48% (inactive); in the assay with MOLT-4 leukemia it was 66% (inactive); in the assay with SR leukemia it was -24.1% (active); in the assay with OVCAR-8 ovarian, 101% (inactive); with OVCAR-5 ovarian, 91.4% (inactive); in the assay with OVCAR-4 ovarian, 98.7% (inactive). Moreover, the growth in the assay on SK-OV-3 ovarian was 104% (inactive); with IGROV1 ovarian, 97.9% (inactive); in the assay on HS 578T breast it was 100% (inactive); in the assay on T-47D breast, 88.9% (inactive); in the assay on SW-620 colon it was 93.1% (inactive); in the assay on MCF7 breast, 63.6% (inactive). In addition, the figures for the growth with HCT-116 colon and in the assay with KM12 colon were 58.1% (inactive) and 97.5% (inactive), respectively.
On to `C[C@@H]1C[C@H]2C(=O)O[C@@H](C)C(NC(=O)[C@H](Cc3cc(F)cc(F)c3)NC(=O)Nc3ccc(OS(=O)(=O)F)cc3)C(=O)N3CCC[C@H]3C(=O)N3CCO[C@H](C)[C@H]3C(=O)N[C@@H](CO)C(=O)N2C1` (some centres undefined), for which the growth is 36.1% (inactive) in the assay with NCI-H23 lung; 20.3% (inactive) with NCI-H522 lung; 42.7% (inactive) in the assay with 786-0 renal; 32% (inactive) with MDA-MB-231 breast; 23.5% (inactive) in the assay with UACC-62 melanoma; 7.58% (active) in the assay on LOX IMVI melanoma. The growth was 34.1% (inactive) in the assay on CCRF-CEM leukemia; 43.8% (inactive) in the assay on MOLT-4 leukemia; 25.3% (inactive) with SR leukemia; 23.6% (inactive) in the assay on OVCAR-8 ovarian; 33.4% (inactive) in the assay with OVCAR-5 ovarian; 26.2% (inactive) in the assay with OVCAR-4 ovarian. Besides, the growth was 18.7% (inactive) with SK-OV-3 ovarian; 47.4% (inactive) in the assay with IGROV1 ovarian; 40.2% (inactive) with HS 578T breast; 33% (inactive) with T-47D breast; 39% (inactive) in the assay on SW-620 colon; 16.8% (inactive) with MCF7 breast. Further, the values for the growth in the assay on HCT-116 colon and with KM12 colon were 9.86% (active) and 37.8% (inactive), respectively.
Consider `Cc1ccc(CNc2nc3ccc(OC/C(=C/F)CN)cc3o2)cn1`, for which the growth was 88.4% (inactive) in the assay on NCI-H23 lung; 92.3% (inactive) with 786-0 renal; 79.6% (inactive) in the assay on MDA-MB-231 breast; 90.8% (inactive) with UACC-62 melanoma; 88.4% (inactive) with LOX IMVI melanoma; 105% (inactive) in the assay on CCRF-CEM leukemia. In addition, the growth with MOLT-4 leukemia was 99.8% (inactive); in the assay with SR leukemia, 101% (inactive); in the assay on OVCAR-8 ovarian it was 108% (inactive); in the assay with OVCAR-5 ovarian, 103% (inactive); with OVCAR-4 ovarian, 88.1% (inactive); with SK-OV-3 ovarian, 105% (inactive). In addition, the growth is 78.5% (inactive) in the assay with IGROV1 ovarian; 101% (inactive) in the assay on HS 578T breast; 101% (inactive) in the assay with T-47D breast; 97.6% (inactive) in the assay with SW-620 colon; 88.8% (inactive) with MCF7 breast; 100% (inactive) in the assay on HCT-116 colon. Further, in the assay on KM12 colon, the growth was 103% (inactive).
In the case of `CCC(C)[C@H]1C(=O)O[C@H](C(C)C)C(=O)N(C)[C@@H](C(C)C)C(=O)O[C@H](C(C)C)C(=O)N(C)[C@@H](C(C)C)C(=O)O[C@H](C(C)C)C(=O)N1C` (some centres undefined), the growth is 10% (inactive) in the assay with NCI-H23 lung; 7.23% (active) in the assay on NCI-H522 lung; 20.9% (inactive) with 786-0 renal; 7.98% (active) with MDA-MB-231 breast; 9.22% (active) with UACC-62 melanoma; 9.79% (active) in the assay with LOX IMVI melanoma. For the same compound, the growth in the assay with CCRF-CEM leukemia is 7.02% (active); in the assay on MOLT-4 leukemia it was -13% (active); with SR leukemia, 8.09% (active); with OVCAR-8 ovarian it was 14.9% (inactive); in the assay with OVCAR-5 ovarian, 20.7% (inactive); in the assay with OVCAR-4 ovarian, 20.3% (inactive). For the same compound, the growth in the assay with SK-OV-3 ovarian is -9.75% (active); in the assay on IGROV1 ovarian, 34.4% (inactive); with HS 578T breast, 30.4% (inactive); with T-47D breast it was 3.16% (active); with SW-620 colon it was 17.4% (inactive); with MCF7 breast, 12.5% (inactive). The growth in the assay with HCT-116 colon was 12.2% (inactive); in the assay with KM12 colon it was 16.4% (inactive).
As for `C/C=C/CC(C)C(O)[C@H](NC(=O)[C@@H]1CCCN1C(=O)C(C)(C)NC(=O)CCCCCCC)C(=O)N[C@@](C)(CC)C(=O)N[C@@H](CCC(N)=O)C(=O)N[C@H](CCC(N)=O)C(=O)NC(C)(C)C(=O)NC(C)(C)C(=O)N[C@@H](CCC(N)=O)C(=O)N[C@H](CC(C)C)C(=O)N[C@H](CO)CC(C)C` (some centres undefined), the growth in the assay with NCI-H23 lung is 16.4% (inactive); in the assay on NCI-H522 lung, 103% (inactive) and -8.57% (active); in the assay with 786-0 renal, 103% (inactive) and 39.8% (inactive); in the assay on MDA-MB-231 breast, 108% (inactive) and -6.87% (active); in the assay with UACC-62 melanoma, 103% (inactive) and 19.2% (inactive); with LOX IMVI melanoma, 33.2% (inactive). Further, the growth is 103% (inactive) and -23.3% (active) in the assay with CCRF-CEM leukemia; 101% (inactive) and -32.4% (active) with MOLT-4 leukemia; 92.9% (inactive) and 0.907% (active) in the assay on SR leukemia; 106% (inactive) and 24.6% (inactive) in the assay on OVCAR-8 ovarian; 114% (inactive) and 40% (inactive) in the assay on OVCAR-5 ovarian; 108% (inactive) and 44.5% (inactive) with OVCAR-4 ovarian. Moreover, the growth with SK-OV-3 ovarian is 101% (inactive) and 52.6% (inactive); in the assay with IGROV1 ovarian, 113% (inactive) and 46.4% (inactive); with HS 578T breast, 110% (inactive) and -10.8% (active); in the assay with T-47D breast, 102% (inactive) and 7.2% (active); in the assay on SW-620 colon it was 103% (inactive) and 31.6% (inactive); with MCF7 breast, 93.3% (inactive) and 4.76% (active). The growth in the assay on HCT-116 colon was 108% (inactive) and 25.3% (inactive); in the assay on KM12 colon it was 119% (inactive) and -53% (active).
